# Data: the supplement of paper PMC7393113
# Structures can show the parent of a compound that is named as a salt. ± gives the standard deviation of the averaged measurements.
# Tested on: iBMDM (immortalised mouse bone-marrow-derived macrophages), LPS-stimulated
# Assay: mitochondrial superoxide (MitoSOX fluorescence) fold increase over unstimulated control; higher = more LPS-induced mitochondrial ROS (less inhibition)
# Conditions: inhibitor concentration: 500 nM, LPS: 100 ng/ml
# In short: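 After 20 h in phenol-red-free 1% FCS/DMEM in black 96-well plates, immortalised mouse bone-marrow-derived macrophages were exposed to kinase inhibitors (500 nM) for 30 min, 1 μM MitoSox for 10 min and then LPS (100 ng/ml). A ClarioStar plate reader recorded fluorescence at 510/580 nm every 60 min for 4 h. The reported mitochondrial superoxide is the mean fold induction versus untreated macrophages over triplicate wells.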
SMILES,mitochondrial superoxide (time after LPS: 1 h),mitochondrial superoxide (time after LPS: 2 h),mitochondrial superoxide (time after LPS: 4 h)
CC(C)(C)c1cnc(CSc2cnc(NC(=O)C3CCNCC3)s2)o1,1.32 ± 0.035,1.43 ± 0.017,1.5 ± 0.14
O=C(Nc1cccc(Cl)c1)Nc1ncc(CCNc2ncnc3ccsc23)s1 [SNS-314 Mesylate],1.32 ± 0.029,1.36 ± 0.048,1.42 ± 0.08
OCCn1cc(-c2ccc3c(c2)CC/C3=N\O)c(-c2ccncc2)n1,1.36 ± 0.044,1.45 ± 0.064,1.49 ± 0.02
C[C@]1(O)C[C@@H](c2nc(-c3ccc4ccc(-c5ccccc5)nc4c3)c3c(N)nccn32)C1 [OSI-906 (Linsitinib)],1.45 ± 0.18,1.51 ± 0.21,1.56 ± 0.19
FC(F)c1nc2ccccc2n1-c1nc(N2CCOCC2)nc(N2CCOCC2)n1,1.53 ± 0.029,1.71 ± 0.068,1.8 ± 0.038
O=C(c1cccc(Cl)c1F)N1CCN(Cc2cccc(Nc3nccs3)n2)CC1,1.15 ± 0.018,1.22 ± 0.048,1.37 ± 0.053
Cc1ccc2nc(NCCN)c3ncc(C)n3c2c1,1.43 ± 0.036,1.48 ± 0.027,1.63 ± 0.047
COc1cc2c(Nc3ccc(NC(=O)c4ccccc4)cc3)ncnc2cc1OCCCN1CCOCC1,1.34 ± 0.06,1.44 ± 0.069,1.52 ± 0.037
CNC(=O)c1ccc(C)c(-n2c(C)cc(OCc3ccc(F)cc3F)c(Br)c2=O)c1,1.33 ± 0.056,1.48 ± 0.059,1.6 ± 0.016
COc1ccc(C(=O)Nc2sc3c(c2C(N)=O)CCCC3)cc1OC,1.42 ± 0.034,1.49 ± 0.045,1.64 ± 0.03
O=C1NC(=O)/C(=C/c2ccc3c(c2)OC(F)(F)O3)S1,1.26 ± 0.032,1.4 ± 0.033,1.51 ± 0.068
O=C(Nc1cc(C(F)(F)F)cc(C(F)(F)F)c1)c1cc(Cl)ccc1O,0.988 ± 0.04,1.04 ± 0.033,1.01 ± 0.054
CCc1cccc(CC)c1NC(=O)N1Cc2[nH]nc(NC(=O)c3ccc(N4CCN(C)CC4)cc3)c2C1,1.09 ± 0.027,1.24 ± 0.015,1.34 ± 0.099
O=C(NOCC1CC1)c1ccc(F)c(F)c1Nc1ccc(I)cc1Cl,1.57 ± 0.11,1.59 ± 0.071,1.9 ± 0.1
CCS(=O)(=O)c1cccc(-c2cc(C(=O)NC3CCN(C)CC3)c(C)c3[nH]c4ncc(C)cc4c23)c1,1.31 ± 0.05,1.48 ± 0.079,1.64 ± 0.098
"Cn1c(=O)n(-c2ccc(C(C)(C)C#N)cc2)c2c3cc(-c4cnc5ccccc5c4)ccc3ncc21 [BEZ235 (NVP-BEZ235, Dactolisib)]",1.47 ± 0.087,1.47 ± 0.084,1.61 ± 0.076
CC(C)(C#N)c1ccc(N2C(=O)OCc3cnc4ccc(-c5cnc6ccccc6c5)cc4c32)cc1,1.4 ± 0.039,1.48 ± 0.056,1.676 ± 0.013
Cc1ccc(NC(=O)c2ccc(CN3CCN(C)CC3)cc2)cc1Nc1nccc(-c2cccnc2)n1 [Imatinib (STI571)],1.28 ± 0.061,1.39 ± 0.18,1.49 ± 0.12
COc1cc(Nc2nc3ccccc3nc2NS(=O)(=O)c2ccc(NC(=O)c3ccc(C)c(OC)c3)cc2)cc(OC)c1,1.17 ± 0.022,1.23 ± 0.06,1.33 ± 0.061
N#Cc1c(O)c2c(-c3ccc(-c4ccccc4O)cc3)csc2[nH]c1=O,1.3 ± 0.051,1.43 ± 0.023,1.52 ± 0.034
Cc1ccc(S(=O)(=O)C=CC#N)cc1,1.19 ± 0.044,1.19 ± 0.073,1.34 ± 0.095
NCC(=O)Nc1ccc(-n2nc(C(F)(F)F)cc2-c2ccc3c(ccc4ccccc43)c2)cc1,1.414 ± 0.012,1.41 ± 0.031,1.49 ± 0.087
Nc1ncnc2c1c(-c1cccc(OCc3ccccc3)c1)cn2C1CC(CN2CCCC2)C1 (configuration not stated),1.44 ± 0.15,1.55 ± 0.18,1.62 ± 0.21

SMILES,mitochondrial superoxide (time after LPS: 1 h),mitochondrial superoxide (time after LPS: 2 h),mitochondrial superoxide (time after LPS: 4 h)
CC(C)NC[C@@H](C(=O)N1CCN(c2ncnc3c2[C@H](C)C[C@H]3O)CC1)c1ccc(Cl)cc1,1.25 ± 0.045,1.49 ± 0.11,1.7 ± 0.094
Nc1nc(NCCNc2ncc(-n3ccnc3)c(-c3ccc(Cl)cc3Cl)n2)ccc1[N+](=O)[O-],1.17 ± 0.042,1.23 ± 0.024,1.31 ± 0.056
CS(=O)(=O)N1CCN(Cc2cc3nc(-c4cccc5[nH]ncc45)nc(N4CCOCC4)c3s2)CC1,1.28 ± 0.025,1.42 ± 0.027,1.6 ± 0.041
CCc1cncnc1N1CCN(Cc2nc3ccc(C(F)(F)F)cc3[nH]2)CC1,1.12 ± 0.073,1.23 ± 0.037,1.34 ± 0.1
NC1(Cc2ccc(Cl)cc2)CCN(c2ncnc3[nH]ccc23)CC1,1.31 ± 0.037,1.43 ± 0.058,1.68 ± 0.021
CNC(=O)c1cccc(-c2ccc3c(N4CCOC[C@@H]4C)nc(N4CCOC[C@@H]4C)nc3n2)c1,1.18 ± 0.058,1.46 ± 0.074,1.66 ± 0.1
Cc1[nH]nc2ccc(-c3cncc(OC[C@@H](N)Cc4ccccc4)c3)cc12,1.24 ± 0.1,1.43 ± 0.11,1.68 ± 0.098
Cc1cc(Nc2nc(N[C@@H](C)c3ccc(F)cc3)c(C#N)cc2F)n[nH]1,1.09 ± 0.054,1.18 ± 0.028,1.31 ± 0.085
COc1cc(Nc2ncc(F)c(Nc3ccc4c(n3)N(COP(=O)(O)O)C(=O)C(C)(C)O4)n2)cc(OC)c1OC [Fostamatinib (R788)],1.29 ± 0.026,1.429 ± 0.0045,1.71 ± 0.034
O=C(NCc1ccccc1)c1csc(Nc2ccncn2)n1 [Thiazovivin],1.11 ± 0.012,1.2 ± 0.078,1.29 ± 0.11
C[C@H](NC(=O)/C(C#N)=C/c1cccc(Br)n1)c1ccccc1,1.21 ± 0.039,1.368 ± 0.011,1.5 ± 0.04
O=C1NCCc2[nH]c(-c3ccncc3)cc21,1.31 ± 0.054,1.41 ± 0.039,1.63 ± 0.06
Cc1cc(C(=O)NOCCO)c(Nc2ccc(I)cc2F)n(C)c1=O,1.05 ± 0.042,1.25 ± 0.092,1.39 ± 0.073
O=C(O)[C@]1(Cc2cccc(Nc3nccs3)n2)CC[C@@H](Oc2cccc(Cl)c2F)CC1,1.22 ± 0.027,1.39 ± 0.086,1.51 ± 0.044
COc1cc2ncnc(Nc3ccc(Cl)cc3F)c2cc1OC,1.12 ± 0.029,1.24 ± 0.037,1.271 ± 0.0046
CC[C@@H]1C(=O)N(C)c2cnc(Nc3ccc(C(=O)N[C@H]4CC[C@H](N5CCN(CC6CC6)CC5)CC4)cc3OC)nc2N1C(C)C [Volasertib (BI 6727)],1.18 ± 0.016,1.27 ± 0.026,1.37 ± 0.043
CC(C)(C)c1cc(/C=C(\C#N)C(N)=S)cc(C(C)(C)C)c1O [Tyrphostin AG 879],1.37 ± 0.06,1.42 ± 0.037,1.61 ± 0.037
COc1cc2ncc(-c3ccccc3)nc2cc1OC [Tyrphostin AG 1296],1.469 ± 0.014,1.47 ± 0.017,1.58 ± 0.021
CC(C)(C)Cn1c(N)nc2ccc(-c3[nH]c(C(C)(C)C)nc3-c3ccc(F)cc3)nc21,1.111 ± 0.0047,1.17 ± 0.032,1.33 ± 0.066
Nc1nc(N)c2nc(-c3cccc(O)c3)c(-c3cccc(O)c3)nc2n1,1.18 ± 0.049,1.23 ± 0.1,1.4 ± 0.12
CCCS(=O)(=O)Nc1ccc(F)c(C(=O)c2c[nH]c3ncc(Cl)cc23)c1F,1.24 ± 0.15,1.26 ± 0.15,1.34 ± 0.21
Nc1nccc(Oc2ccc(NC(=O)c3c[nH]cc(-c4ccc(F)cc4)c3=O)cc2F)c1Cl,1.21 ± 0.032,1.22 ± 0.043,1.37 ± 0.11
Clc1ccc(C2(c3ccc(-c4cn[nH]c4)cc3)CCNCC2)cc1,1.16 ± 0.065,1.21 ± 0.061,1.25 ± 0.042

SMILES,mitochondrial superoxide (time after LPS: 1 h),mitochondrial superoxide (time after LPS: 2 h),mitochondrial superoxide (time after LPS: 4 h)
CN1CCN(c2nc(C3=C(c4c[nH]c5ccccc45)C(=O)NC3=O)c3ccccc3n2)CC1 [Sotrastaurin],1.41 ± 0.015,1.55 ± 0.039,1.749 ± 0.012
COc1cc(CCc2cc(NC(=O)c3ccc(N4CC(C)NC(C)C4)cc3)n[nH]2)cc(OC)c1 (configuration not stated),1.26 ± 0.04,1.42 ± 0.032,1.53 ± 0.092
O=C(Nc1ccc(-c2ccnc(Nc3ccc(N4CCOCC4)cc3)n2)cc1)C1CCCN1 (configuration not stated),1.21 ± 0.058,1.232 ± 0.011,1.3 ± 0.068
CN(C)Cc1cccc(N=C(c2ccccc2)c2c(O)[nH]c3cc(C(N)=O)ccc23)c1,1.15 ± 0.031,1.15 ± 0.052,1.26 ± 0.07
C[C@@H](N)[C@H]1CC[C@H](C(=O)Nc2ccncc2)CC1,1.56 ± 0.061,1.67 ± 0.11,1.71 ± 0.065
CNC(=O)Nc1ccc(-c2nc(N3CC4CCC(C3)O4)c3cnn(C4CCC5(CC4)OCCO5)c3n2)cc1,1.26 ± 0.075,1.45 ± 0.028,1.58 ± 0.024
CCC(=O)Nc1cccc(Oc2nc(Nc3ccc(N4CCN(C)CC4)cc3OC)ncc2Cl)c1,1.39 ± 0.084,1.51 ± 0.091,1.79 ± 0.061
CNC(=O)CN1CCC(Oc2cc3c(Nc4cccc(Cl)c4F)ncnc3cc2OC)CC1 [AZD8931 (Sapitinib)],1.12 ± 0.041,1.24 ± 0.048,1.37 ± 0.046
C=CC(=O)Nc1cccc(Nc2nc(Nc3ccc(N4CCN(C(C)=O)CC4)cc3OC)ncc2C(F)(F)F)c1,1.49 ± 0.069,1.49 ± 0.063,1.65 ± 0.12
Cn1cc(C2=C(c3cn(CCCSC(=N)N)c4ccccc34)C(=O)NC2=O)c2ccccc21 [Ro 31-8220 Mesylate],1.57 ± 0.051,1.6 ± 0.0078,1.79 ± 0.12
CC(=O)Nc1cccc(-n2c(=O)n(C3CC3)c(=O)c3c(Nc4ccc(I)cc4F)n(C)c(=O)c(C)c32)c1,1.34 ± 0.11,1.44 ± 0.066,1.62 ± 0.083
COc1cc2c(Oc3ccc(NC(=O)C4(C(=O)Nc5ccc(F)cc5)CC4)cc3F)ccnc2cc1OCCCN1CCOCC1,1.25 ± 0.022,1.35 ± 0.034,1.48 ± 0.03
CCn1c2ccccc2c2cc(Nc3ccnc(NCCCN4CCOCC4)n3)ccc21,1.41 ± 0.063,1.54 ± 0.086,1.67 ± 0.096
Cc1ccc(Nc2nccc(N(C)c3ccc4c(C)n(C)nc4c3)n2)cc1S(N)(=O)=O [Pazopanib],1.19 ± 0.042,1.13 ± 0.082,1.26 ± 0.015
O=C1c2ccccc2-c2n[nH]c3cccc1c23,1.12 ± 0.027,1.2 ± 0.15,1.3 ± 0.13
CCn1cc(-c2ccnc3[nH]c(-c4cccc(CN(C)C)c4)cc23)c(-c2ccc(NC(=O)N(C)C)cc2)n1,1.27 ± 0.026,1.45 ± 0.047,1.71 ± 0.16
Oc1ccc(-c2nc(-c3ccc(F)cc3)c(-c3ccncc3)[nH]2)cc1,1.32 ± 0.13,1.41 ± 0.13,1.57 ± 0.12
Cn1cc(-c2ccc3nnc(C(F)(F)c4ccc5ncccc5c4)n3n2)cn1,1.4 ± 0.062,1.44 ± 0.015,1.5 ± 0.019
CC(C)N(CCC(=O)c1ccc2ccccc2c1)Cc1ccccc1,1.31 ± 0.017,1.44 ± 0.11,1.69 ± 0.02
Cc1cc(F)c(Nc2ncnc3cc(OCc4ccccc4)ccc23)cc1O,1.17 ± 0.075,1.11 ± 0.018,1.2 ± 0.016
NC(=O)c1cnc(N[C@@H]2CCCC[C@@H]2N)nc1Nc1cccc(-n2nccn2)c1,1.38 ± 0.058,1.57 ± 0.08,1.71 ± 0.11
Nc1ccc(-c2ccc3ncc4ccc(=O)n(-c5cccc(C(F)(F)F)c5)c4c3c2)cn1 [Torin 2],1.18 ± 0.042,1.17 ± 0.05,1.24 ± 0.1
CCOc1cc2ncc(C#N)c(Nc3ccc(OCc4ccccn4)c(Cl)c3)c2cc1NC(=O)/C=C/CN(C)C [Neratinib (HKI-272)],1.06 ± 0.1,1.19 ± 0.14,1.27 ± 0.092
